From the supplement of paper PMC4894684
Where “and” joins values, the source holds several entries; their conditions need not be identical. Equal values may be shown once. Where a name gives a salt, the structure may show the parent alone. ± gives the standard deviation of the averaged measurements. The campaign covered roughly 1,000 compounds. About 15 (2%) showed an effect of 50% or more. The sample holds strong results, similar compounds and a random draw of the others, so the mix is not that of the screen.

Test system: HFF
Test: uninfected host cell viability relative to vehicle control; higher = less host cell toxicity
Conditions: 5 µM; 72 h; oxygen 21 %

Point of comparison: `CS(=O)(=O)Nc1c(O)ccc2c1CCCC2C1=NCCN1` (stereo not given), “uninfected host cell viability” value 84.9 ± 2.8%. Against it:
- COc1cc2ncn(-c3cc(OCc4ccccc4C(F)(F)F)c(C(N)=O)s3)c2cc1OC — within error, 83.8 ± 1.1%
- COCCNC(=O)COc1ccc(OCCNC[C@H](O)COc2ccccc2)cc1 [ZD 7114 hydrochloride] — within error, 83.8 ± 2.3%
- CCN(CC)CCCCC1CCN(CC(=O)N2c3ccccc3C(=O)Nc3cccnc32)CC1 — within error, 89.2 ± 4.3%
- O=C1c2ccccc2C(Cc2ccnc(F)c2)(Cc2ccnc(F)c2)c2ccccc21 — higher, 90.8 ± 1.9%
- NC(=O)N1C(=O)/C(=C(\O)c2cccs2)c2cc(Cl)ccc21 [Tenidap] — within error, 89.1 ± 2%
- CC(C)[C@H]1c2ccc(F)cc2CC[C@@]1(CCN(C)CCCc1nc2ccccc2[nH]1)OC(=O)C1CC1 [NNC 55-0396 dihydrochloride] — lower, 15.68 ± 0.031%
- COCC(=O)O[C@]1(CCN(C)CCCc2nc3ccccc3[nH]2)CCc2cc(F)ccc2[C@@H]1C(C)C [Mibefradil dihydrochloride] — within error, 79.7 ± 4.6%
- CCCCN1CCCC1CNC(=O)c1cc(C#N)c2ccccc2c1OC (stereo not given) [Nafadotride] — within error, 84.8 ± 2.4%
- COc1cc(C[C@H]2C(=O)OC[C@@H]2Cc2ccc(OC)c(OC)c2)ccc1O [Arctigenin] — higher, 90 ± 1.6%
- C[C@@H](CN1CCC(n2c(=O)[nH]c3cc(Cl)ccc32)CC1)NC(=O)c1ccc2ccccc2c1 — higher, 94.4 ± 5.7%
- COc1ccc(C(=O)Nc2sc3c(c2C(N)=O)CCCC3)cc1OC — within error, 80.1 ± 2.9%
- CCOC(=O)[C@@H](C)Oc1cccc2c(=O)n(CC(=O)Nc3ccc4c(c3)OCCO4)ccc12 — within error, 84.7 ± 0.99%
- NC(=O)c1ccc(-c2nc(-c3ccccn3)c(-c3ccc4c(c3)OCO4)[nH]2)cc1 — higher, 92.28 ± 0.26%
- CC(C1=C(CCN(C)C)Cc2ccccc21)c1ccccn1 (stereo in doubt) [(S)-(+)-Dimethindene maleate] — higher, 94.3 ± 0.97%
- CC(O)(C(=O)Nc1ccc(S(=O)(=O)c2ccccc2)cc1)C(F)(F)F (stereo not given) — higher, 99.7 ± 2.5%
- Clc1ccccc1CNCC1CCC(CNCc2ccccc2Cl)CC1 (stereo not given) — within error, 83.3 ± 1.1%
- CCCCNC(=O)[C@@H]1Cc2ccccc2N1C(=O)[C@@H](N)CC [Butabindide oxalate] — within error, 88.3 ± 5.3%
- CCOc1cc(CC(=O)N[C@@H](CC(C)C)c2ccccc2N2CCCCC2)ccc1C(=O)O [Repaglinide] — higher, 93.7 ± 2.1%
- CCCCCCCCCCCC1=C(O)C(=O)C=C(O)C1=O [Embelin] — within error, 83.69 ± 0.49%
- Nc1nc(-c2ccc(Cl)c(Cl)c2)c(-c2ccncc2)s1 [CGH 2466 dihydrochloride] — within error, 87.4 ± 1.5%
- C[C@H](NC(=O)c1sccc1OCc1ccc(Cl)cc1)c1ccccc1 — higher, 115 ± 1.5%
- CN1c2cc3c(cc2N=C(c2ccc(C(=O)O)cc2)c2ccccc21)C(C)(C)CCC3(C)C — higher, 100 ± 8.6%
- CCc1cc2c(c(CC)n1)CCC(=O)N2Cc1ccc(-c2ccccc2-c2nn[nH]n2)cc1 [ZD 7155 hydrochloride] — higher, 94.11 ± 0.49%
- CC[N+](C)(CC)CC(=O)Nc1c(C)cccc1C [N-Methyllidocaine iodide] — within error, 87.9 ± 3.1%
- CC(=O)N(OCc1ccccc1)[C@H]1c2cc(C#N)ccc2OC(C)(C)[C@H]1O — higher, 98.6 ± 2.8%
- COc1ccc2[nH]c([S+]([O-])Cc3ncc(C)c(OC)c3C)nc2c1 (stereo not given) [Omeprazole] — within error, 85.1 ± 2.2%
- c1nc(CC2CCNCC2)c[nH]1 [Immepip dihydrobromide] — within error, 81.5 ± 3.3%
- CC(C)[C@H](NS(=O)(=O)c1ccc(-c2ccc(Br)cc2)cc1)C(=O)O — within error, 87.2 ± 2.2%
- O=C(NC(NC(=S)Nc1ccc(F)c([N+](=O)[O-])c1)C(Cl)(Cl)Cl)C(c1ccccc1)c1ccccc1 (stereo not given) — within error, 86.1 ± 11%
- Cc1nn(C)c2nc(NNC(=O)Nc3cc(Cl)nc(Cl)c3)cc(C(C)C)c12 — within error, 89.2 ± 3.1%
- O=C(O)c1c(Sc2ccccc2)c2cc(Cl)ccc2n1Cc1ccc(Cl)cc1 — within error, 93.9 ± 8.2%
- O=C(Nc1ccccc1)C12CC1C(=NO)c1ccccc1O2 (stereo not given) — higher, 96.71 ± 0.12%
- Clc1cccc(Nc2nnc(-c3ccccc3)c3ccccc23)c1 — within error, 85.8 ± 0.91%
- CCCCC1CCC(c2nc(-c3ccncc3)no2)CC1 (stereo not given) — higher, 102 ± 3.9%
- Cc1c(C(=O)N(C)C2CCCCC2)sc2nc3ccc(N)cc3n12 — within error, 83.6 ± 2.2%
- COC(=O)C1=C(C)NC(C)=C([N+](=O)[O-])[C@H]1c1ccccc1C(F)(F)F — lower, 68.2 ± 1.7%
- O=S(=O)(c1cccc2cnccc12)N1CCCNCC1 [Fasudil hydrochloride] — higher, 90.57 ± 0.53%
- Cc1cc2nc3c(=O)[nH]c(=O)nc-3n(C)c2cc1C=O — higher, 94 ± 2%
- O=C(O)Cc1cccc(OCCCN(Cc2cccc(C(F)(F)F)c2Cl)CC(c2ccccc2)c2ccccc2)c1 [GW 3965 hydrochloride] — higher, 99.5 ± 3.2%
- CC1=C(C(=O)OCCN(Cc2ccccc2)c2ccccc2)C(c2cccc([N+](=O)[O-])c2)C(P2(=O)OCC(C)(C)CO2)=C(C)N1 (stereo not given) [Efonidipine hydrochloride monoethanolate] — higher, 98.4 ± 7.4%
- Cc1cc(C)c(S(=O)(=O)Nc2cccc(C(F)(F)F)c2)c(C)c1 — within error, 82.4 ± 6.6%
- CN(C)CCCSC(=N)N [Dimaprit dihydrochloride] — higher, 95.8 ± 1.1%
- CC(=Cc1ccc(C(=O)O)cc1)c1ccc2c(c1)C(C)(C)CCC2(C)C — within error, 80.4 ± 2.1%
- CC[C@@H]1Cn2c(c3nc(-c4ccccc4)nc-3n(C)c2=O)N1 — within error, 89.2 ± 4.1%
- COc1ccc2cccc(N3CCN(CCNC(=O)c4ccc(F)cc4)CC3)c2c1 — within error, 82.7 ± 4%
- Cc1ccc(NC2=CC(=O)c3sc(C)nc3C2=O)cc1 [Ryuvidine] — lower, 16.8 ± 0.66%
- O=C(O)c1ccc(-c2c[nH]c3ncc(-c4ccccc4)cc23)cc1C1CCCC1 — higher, 109 ± 2.2%
- Nc1nc2c(cnn2CCc2ccccc2)c2nc(-c3ccco3)nn12 — higher, 96.8 ± 2.3%
- CN(N=O)C(=O)N[C@@H](C=O)[C@@H](O)[C@H](O)[C@H](O)CO [Streptozocin] — within error, 86.9 ± 5.4%
- CC(=O)NCCc1c(Cc2ccccc2)[nH]c2ccccc12 [Luzindole] — higher, 101 ± 4.8%
- CCC(NC(C)C)C(O)c1ccc(O)c2[nH]c(=O)ccc12 (stereo not given) [Procaterol hydrochloride] — within error, 87.5 ± 1.7%
- CCC(=O)NC1Cc2ccccc2C(c2ccccc2)C1 (stereo not given) — higher, 99.58 ± 0.97%

With `N[C@@H](Cn1ccc(=O)n(Cc2ccccc2C(=O)O)c1=O)C(=O)O` the “uninfected host cell viability” value was 84.8% and 85.7%.
In the case of `C[S+]([O-])c1ccc(-c2nc(-c3ccc(F)cc3)c(-c3ccncc3)[nH]2)cc1` (stereo not given), the “uninfected host cell viability” value is reported as 89.4% and 88.6%.
